Results filed as inconclusive are left out. Entries that show only a call come without a potency. The source made the active and inactive calls. Unless noted, the call rests on the fitted dose curve; in most records, active means well fitted curve in the direction sought with a large enough effect; inconclusive means small, poorly fitted or top-dose-only effect, or another doubt; inactive means no such curve, though single readings can be large; an effect the other way counts as inactive or inconclusive. Peptide text beside a SMILES is read from it.

Here are results for 33 compounds from PubChem BioAssay (NCATS).

In assay [1] the target is ATP-dependent 6-phosphofructokinase (Trypanosoma brucei brucei) (UniProt O15648). Description: qHTS Assay to Find Inhibitors of T. brucei phosphofructokinase: hit validation (AID 492961). Further: series mostly up to about 51 µM. In short, it runs like this:
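Luminescence from ADP-Glo reports ADP generated as T. brucei PFK (1.25 nM) phosphorylates 0.5 mM fructose-6-phosphate using 0.1 mM ATP. Reactions ran 45 min at room temperature, pH 8.0.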
In general terms: Quantitative high-throughput screening tests each substance at several concentrations.

In assay [2] the target is Tyrosyl-DNA phosphodiesterase 1 (Homo sapiens) (UniProt Q9NUW8). The experiment in a line: Confirmation Assay for Inhibitors of Tyrosyl-DNA Phosphodiesterase (TDP1) (AID 489007). Further: potency means the concentration at half of the fitted maximal effect; nearly all actives have a fitted effect of over 40% in size. The note with it: recombinant human TDP1 enzymatic activity, dose-response. In short, it runs like this: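 AlphaScreen read-out: streptavidin donor and anti-FITC acceptor beads (10 ug/ml) bind intact substrate, so Tdp1 removal of tyrosine-FITC lowers signal. Enzyme 1 nM, substrate 15 nM, 5 min reaction at room temperature after 15 min compound preincubation.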
Chain of Tyrosyl-DNA phosphodiesterase 1 (Homo sapiens) (Q9NUW8 whole entry, looked up): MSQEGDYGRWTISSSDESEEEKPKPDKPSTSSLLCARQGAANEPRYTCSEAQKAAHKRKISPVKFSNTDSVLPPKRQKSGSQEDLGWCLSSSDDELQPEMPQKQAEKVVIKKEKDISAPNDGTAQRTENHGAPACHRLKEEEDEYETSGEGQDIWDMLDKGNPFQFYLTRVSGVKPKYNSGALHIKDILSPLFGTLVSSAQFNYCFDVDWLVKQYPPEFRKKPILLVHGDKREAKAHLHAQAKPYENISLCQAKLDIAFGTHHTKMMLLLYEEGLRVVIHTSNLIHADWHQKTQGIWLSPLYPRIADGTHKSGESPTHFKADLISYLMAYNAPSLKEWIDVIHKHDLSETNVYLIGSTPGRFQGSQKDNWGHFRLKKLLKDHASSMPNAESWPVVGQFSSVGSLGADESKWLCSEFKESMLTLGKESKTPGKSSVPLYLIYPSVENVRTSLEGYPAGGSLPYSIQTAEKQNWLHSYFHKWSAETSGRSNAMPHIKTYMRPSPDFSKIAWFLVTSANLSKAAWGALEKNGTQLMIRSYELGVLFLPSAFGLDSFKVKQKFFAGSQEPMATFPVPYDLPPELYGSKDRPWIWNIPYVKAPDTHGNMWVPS

The target in assay [3] is M-phase phosphoprotein 8 (Homo sapiens) (UniProt Q99549). Description: qHTS Validation Assay for Inhibitors for MPP8 Chromodomain Interactions with Methylated Histone Tails (AID 488949).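 Further: AlphaScreen signal from MPP8 chromodomain bound to biotinylated H3K9me3 peptide; top concentration of the series differs between compounds; nearly all actives have a fitted effect of over 55% in size.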 In short, it runs like this: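 Disruption of the preformed MPP8–trimethyl-H3K9 peptide complex (both 50 nM, 30 min, RT) is measured after 30 min compound exposure, using AlphaScreen proximity beads; aurintricarboxylic acid titration serves as plate control.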
Chain of M-phase phosphoprotein 8 (Homo sapiens) (Q99549 whole entry, looked up): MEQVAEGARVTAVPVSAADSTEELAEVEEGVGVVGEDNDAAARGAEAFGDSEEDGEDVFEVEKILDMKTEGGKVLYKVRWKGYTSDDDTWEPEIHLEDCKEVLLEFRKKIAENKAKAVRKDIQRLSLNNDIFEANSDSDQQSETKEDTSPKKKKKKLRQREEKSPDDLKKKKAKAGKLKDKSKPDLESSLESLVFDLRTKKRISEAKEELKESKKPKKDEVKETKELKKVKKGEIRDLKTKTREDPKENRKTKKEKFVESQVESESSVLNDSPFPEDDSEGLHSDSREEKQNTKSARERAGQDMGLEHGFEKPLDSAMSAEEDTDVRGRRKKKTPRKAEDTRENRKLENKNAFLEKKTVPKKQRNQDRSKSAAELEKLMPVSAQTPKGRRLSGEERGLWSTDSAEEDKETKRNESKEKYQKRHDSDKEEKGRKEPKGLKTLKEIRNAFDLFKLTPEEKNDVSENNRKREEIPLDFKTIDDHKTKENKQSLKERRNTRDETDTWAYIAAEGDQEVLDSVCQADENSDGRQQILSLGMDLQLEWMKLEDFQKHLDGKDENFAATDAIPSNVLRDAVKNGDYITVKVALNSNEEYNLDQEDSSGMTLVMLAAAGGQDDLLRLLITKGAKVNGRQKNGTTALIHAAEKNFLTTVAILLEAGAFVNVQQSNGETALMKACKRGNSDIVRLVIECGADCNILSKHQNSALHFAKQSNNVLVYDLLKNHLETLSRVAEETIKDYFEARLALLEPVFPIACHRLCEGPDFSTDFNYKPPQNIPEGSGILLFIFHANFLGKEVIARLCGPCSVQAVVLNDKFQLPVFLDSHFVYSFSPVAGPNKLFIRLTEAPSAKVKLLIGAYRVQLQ

The target in assay [4] is Transient receptor potential cation channel subfamily V member 1 (Homo sapiens) (UniProt Q8NER1). The experiment in a line: HTS Assay for Compounds that Act as Enhancers of the Vanilloid Receptor 1 (AID 488979). In short, it runs like this: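 TRPV1 cells loaded with Fluo-8 calcium dye; compound added and Ca2+ signal (ex 480/em 520 nm) followed 3 min, then capsaicin at EC20 added and read 2 more min to detect enhancement.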
Chain of Transient receptor potential cation channel subfamily V member 1 (Homo sapiens) (Q8NER1 whole entry, looked up): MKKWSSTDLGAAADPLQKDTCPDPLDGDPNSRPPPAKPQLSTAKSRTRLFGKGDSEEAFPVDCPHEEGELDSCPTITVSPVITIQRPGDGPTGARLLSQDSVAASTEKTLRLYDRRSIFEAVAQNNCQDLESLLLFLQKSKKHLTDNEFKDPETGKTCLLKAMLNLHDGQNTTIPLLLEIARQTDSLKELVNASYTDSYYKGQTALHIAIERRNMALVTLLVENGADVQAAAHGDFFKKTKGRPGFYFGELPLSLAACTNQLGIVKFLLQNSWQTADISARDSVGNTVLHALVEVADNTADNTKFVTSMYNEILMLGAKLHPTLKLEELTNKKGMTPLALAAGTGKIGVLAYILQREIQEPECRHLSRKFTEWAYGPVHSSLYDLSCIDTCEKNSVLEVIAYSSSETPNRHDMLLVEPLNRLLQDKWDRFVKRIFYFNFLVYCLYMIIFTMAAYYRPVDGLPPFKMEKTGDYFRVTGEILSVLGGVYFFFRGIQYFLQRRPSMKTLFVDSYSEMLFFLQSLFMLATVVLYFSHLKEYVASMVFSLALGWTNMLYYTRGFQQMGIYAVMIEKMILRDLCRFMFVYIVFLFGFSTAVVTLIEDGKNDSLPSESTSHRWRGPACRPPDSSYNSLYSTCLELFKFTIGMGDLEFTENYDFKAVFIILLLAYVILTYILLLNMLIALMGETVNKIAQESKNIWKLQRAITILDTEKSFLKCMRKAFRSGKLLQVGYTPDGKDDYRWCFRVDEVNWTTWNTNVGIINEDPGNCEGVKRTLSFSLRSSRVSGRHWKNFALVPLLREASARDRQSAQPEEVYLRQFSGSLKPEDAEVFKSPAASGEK

Assay [5] addresses Thyrotropin receptor (Homo sapiens) (UniProt P16473). The experiment in a line: qHTS Assay for Antagonists of the Thyroid Stimulating Hormone Receptor (AID 488980). Further: series mostly up to about 58 µM. In short, it runs like this: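 Cells expressing human TSHR (HEK293) are dispensed in HBSS/HEPES containing 70 uM RO 20-1724, compound is added, then TSH at EC80 (4 nM final). Antibody in lysis buffer follows, 30 minutes at room temperature before HTRF detection.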

In assay [6] the target is Galactokinase (Homo sapiens) (UniProt P51570). Description: qHTS Validation Assay for Inhibitors of Human Galactokinase (GALK) (AID 493189). In short, it runs like this:
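Compounds were pin-transferred into ATP buffer, then GALK-galactose mix was added (final 5 nM enzyme, 100 uM galactose, 35 uM ATP). After 1 h at room temperature, remaining ATP was measured luminescently.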

The nature of assay [7]: Validation screen for small molecules that induce DNA re-replication in SW480 colon adenocarcinoma cells (AID 504364). In short, it runs like this:
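Read-out: total Hoechst intensity of nuclei by fluorescence scanning imager; hits raise the fraction of nuclei with elevated DNA content. Cells received compound for 48 hr at 37 C before a 40 min stain.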

In assay [8] the target is Thioredoxin reductase 1, cytoplasmic (Rattus norvegicus) (UniProt O89049). The experiment in a line: qHTS Assay for Substrates of Mammalian Selenoprotein Thioredoxin Reductase 1 (TrxR1) (AID 488772).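 Further: series mostly up to about 57 µM; a drop in NADPH fluorescence below the no-compound background marks a TrxR1 substrate.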 In short, it runs like this:
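In this dual-purpose format, potential substrates are identified from the first fluorescence read after selenite addition, not from the 8-minute delta. Rat enzyme is preincubated with NADPH and then with compound at ~22 deg C.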

For assay [9] the target is unchanged. The experiment in a line: qHTS Assay for Inhibitors of Mammalian Selenoprotein Thioredoxin Reductase 1 (TrxR1) (AID 488773).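 Further: drop in NADPH fluorescence over an 8 min run after selenite addition; series mostly up to about 57 µM; nearly all actives have a fitted effect of over 40% in size.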 In short, it runs like this: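 Inhibition is scored from the loss of NADPH fluorescence between first and last reads of an 8-min kinetic run. Selenite (400 uM) was the substrate, added after 15 min compound preincubation at room temperature.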

For assay [10], the target named is Flap endonuclease 1 (Homo sapiens) (UniProt P39748). Description: qHTS Validation Assay for the Inhibitors of Human Flap endonuclease 1 (FEN1) (AID 488816). In short, it runs like this:
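Enzyme reagent 10 nM; cpds pinned; 15 min RT preinc.; substrate 50 nM final; reads t=0 and 15 min; no-enzyme buffer wells as neg. control; normalized data, 4-parameter Hill fit.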

For assay [11], the target named is Methanococcus maripaludis chaperonin (MmCpn) (UniProt Q6LX38). Description: High-Throughput Screening for Modulators of Cytosolic Chaperonin Activity: MmCpn Primary Screen (AID 488978).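 Further: 50 nM MmCpn enzyme hydrolysing 30 µM ATP at 37 °C.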 In short, it runs like this: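 Measures ATPase turnover of the M. maripaludis chaperonin (50 nM final) against 30 uM ATP over 10 min at 37C, with compound added 5 min beforehand at room temperature. ADP is quantified by HTRF immunodetection.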

Assay [12] addresses D(1A) dopamine receptor (Homo sapiens) (UniProt P21728). The experiment in a line: HTS Assay for Allosteric Agonists of the Human D1 Dopamine Receptor: Primary Screen for Agonists (AID 488981). In short, it runs like this: (§1)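 Tetracycline-induced HEK293 Trex D1 cells with forced coupling to calcium, loaded with no-wash calcium dye; kinetic fluorescence read 180 s after compound addition for agonism, then a further 180 s after an EC20 dopamine challenge for potentiation.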

The target is the same in assay [13]. The experiment in a line: HTS Assay for Allosteric Agonists of the Human D1 Dopamine Receptor: Primary Screen for Potentiators (AID 488982). In short, it runs like this:
as §1

The target is the same in assay [14]. The experiment in a line: HTS Assay for Allosteric Agonists of the Human D1 Dopamine Receptor: Primary Screen for Antagonists (AID 488983).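 Further: calcium flux response to an EC80 dopamine challenge measured with no-wash dye; nearly all actives have a fitted effect of over 65% in size.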 In short, it runs like this:
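Calcium flux readout, no-wash dye, inducible HEK293 T-REx D1 line (force-coupled). Compound added after 10 s baseline, 180 s kinetic read; then dopamine at EC80, further 180 s read.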

Assay [15] is described as follows: Validation screen for small molecules that induce genotoxicity in human embryonic kidney (HEK293T) cells expressing luciferase-tagged ELG1 (AID 493106). In short, it runs like this:
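qHTS format; 2,000 HEK293T ELG1-luc cells/well; 23 nL compound via pin tool; 16 hr, 37 °C/5% CO2; ONE-Glo, 30 min RT; luminescence read.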

Assay [16] addresses ATPase family AAA domain-containing protein 5 (Homo sapiens) (UniProt Q96QE3). Description: Validation screen for small molecules that inhibit ELG1-dependent DNA repair in human embryonic kidney (HEK293T) cells expressing luciferase-tagged ELG1 (AID 493107).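 Further: cells co-treated with the DNA-damaging agent 5-fluorouridine alongside compound; series mostly up to about 46 µM; inhibitors lower the ELG1-luciferase luminescence signal; nearly all actives have a fitted effect of over 70% in size.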 In short, it runs like this:
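ELG1-luciferase HEK293T reporter; 5-fluorouridine + compound/DMSO, 16 hr, 37 °C, 5% CO2; ONE-Glo 30 min RT; luminescence read, qHTS format.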

Assay [17] in a line: Nrf2 qHTS screen for inhibitors: Validation (AID 493153; active means well fitted inhibition curve with a large enough effect in the main read-out, with a control signal flat, not every such curve was filed as active). The settings on record: viability change: measured here: cytotoxicity max response. In short, it runs like this: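 Concentration-response test in A549 ARE_Fluc reporter cells (5% FBS OPTI-MEM), compound exposure 18-24 h at 37°C, 5% CO2. Cell viability measured first by CellTiter-Fluor fluorescence; ARE-driven luciferase luminescence then measured as Nrf2 activity.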

Assay [18] can be described thus: qHTS for Inhibitors of Cell Surface uPA Generation: Validation Assay (AID 493164).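 Further: RAW 264.7 macrophage cells exposed to compound for 18 h.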 In short, it runs like this:
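Compounds are titrated over seven points (2.45 nM–38.3 uM final) onto pre-plated RAW 264.7 cells and incubated for 18 h. Retained intracellular ATP, measured with ATP-Lite, indicates blocked lethal factor entry.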

Assay [19] concerns the target Peptidyl-prolyl cis-trans isomerase NIMA-interacting 1 (Homo sapiens) (UniProt Q13526). The experiment in a line: qHTS Validation Assay to Find Inhibitors of Pin1 (AID 504536; active means well fitted inhibition curve with a large enough effect in the polarisation, with a control signal flat, not every such curve was filed as active; the % refers to the polarisation). In short, it runs like this: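 Fluorescence polarization competition: compounds (titration) displace HiFluor-488-labeled Pin1-1b peptide from Pin1 (0.3 uM final) in pH 7.5 HEPES buffer with DTT, 10 min at room temperature; %Activity normalized to no-enzyme wells, curves fitted.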

For assay [20], the target named is Phosphoglycerate kinase, glycosomal (Trypanosoma brucei brucei) (UniProt P07378). Description: qHTS Validation Assay to Find Inhibitors of Phosphoglycerate Kinase (AID 504547). In short, it runs like this: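 Compounds are pinned into the substrate/PGK mixture, and GAPDH (100nM final) is added to start the reaction by producing 1,3-BPG. After 60 minutes at room temperature, Kinase-Glo Plus is added and luminescence is measured 10 minutes later.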

Chain of D(1A) dopamine receptor (Homo sapiens) (P21728 whole entry, looked up): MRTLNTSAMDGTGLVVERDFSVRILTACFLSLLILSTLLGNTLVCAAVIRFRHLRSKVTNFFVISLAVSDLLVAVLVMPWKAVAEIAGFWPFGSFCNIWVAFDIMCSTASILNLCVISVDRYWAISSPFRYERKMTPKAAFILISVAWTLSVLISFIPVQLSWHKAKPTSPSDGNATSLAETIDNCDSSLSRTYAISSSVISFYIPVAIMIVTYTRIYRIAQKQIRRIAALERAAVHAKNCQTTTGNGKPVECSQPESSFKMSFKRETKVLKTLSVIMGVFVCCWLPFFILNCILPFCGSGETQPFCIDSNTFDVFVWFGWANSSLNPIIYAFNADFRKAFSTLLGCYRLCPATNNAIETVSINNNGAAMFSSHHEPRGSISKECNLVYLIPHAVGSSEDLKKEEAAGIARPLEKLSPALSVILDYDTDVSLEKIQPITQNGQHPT
Chain of ATP-dependent 6-phosphofructokinase (Trypanosoma brucei brucei) (O15648 whole entry, looked up): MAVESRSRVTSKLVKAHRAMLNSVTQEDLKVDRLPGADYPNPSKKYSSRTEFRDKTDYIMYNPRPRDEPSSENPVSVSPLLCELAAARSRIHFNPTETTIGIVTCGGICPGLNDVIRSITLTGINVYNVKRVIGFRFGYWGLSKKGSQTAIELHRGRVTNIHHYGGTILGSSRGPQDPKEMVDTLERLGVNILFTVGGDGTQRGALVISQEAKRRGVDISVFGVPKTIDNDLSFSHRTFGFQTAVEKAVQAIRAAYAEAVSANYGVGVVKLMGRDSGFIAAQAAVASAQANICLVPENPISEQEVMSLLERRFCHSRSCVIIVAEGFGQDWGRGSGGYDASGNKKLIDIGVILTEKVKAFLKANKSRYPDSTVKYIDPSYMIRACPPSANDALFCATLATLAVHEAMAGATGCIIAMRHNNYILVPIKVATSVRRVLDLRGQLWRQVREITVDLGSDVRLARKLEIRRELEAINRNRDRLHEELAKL
Chain of Galactokinase (Homo sapiens) (P51570 whole entry, looked up): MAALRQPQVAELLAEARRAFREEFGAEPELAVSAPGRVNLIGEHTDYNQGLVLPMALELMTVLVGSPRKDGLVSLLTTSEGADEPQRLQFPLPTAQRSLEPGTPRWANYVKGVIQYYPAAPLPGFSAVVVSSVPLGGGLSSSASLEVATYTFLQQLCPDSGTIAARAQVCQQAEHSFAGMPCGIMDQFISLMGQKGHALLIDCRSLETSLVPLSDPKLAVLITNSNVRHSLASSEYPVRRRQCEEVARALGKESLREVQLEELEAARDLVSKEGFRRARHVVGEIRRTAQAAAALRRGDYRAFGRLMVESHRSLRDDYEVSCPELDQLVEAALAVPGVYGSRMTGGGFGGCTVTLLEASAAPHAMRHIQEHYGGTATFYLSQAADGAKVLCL
Chain of Thyrotropin receptor (Homo sapiens) (P16473 whole entry, looked up): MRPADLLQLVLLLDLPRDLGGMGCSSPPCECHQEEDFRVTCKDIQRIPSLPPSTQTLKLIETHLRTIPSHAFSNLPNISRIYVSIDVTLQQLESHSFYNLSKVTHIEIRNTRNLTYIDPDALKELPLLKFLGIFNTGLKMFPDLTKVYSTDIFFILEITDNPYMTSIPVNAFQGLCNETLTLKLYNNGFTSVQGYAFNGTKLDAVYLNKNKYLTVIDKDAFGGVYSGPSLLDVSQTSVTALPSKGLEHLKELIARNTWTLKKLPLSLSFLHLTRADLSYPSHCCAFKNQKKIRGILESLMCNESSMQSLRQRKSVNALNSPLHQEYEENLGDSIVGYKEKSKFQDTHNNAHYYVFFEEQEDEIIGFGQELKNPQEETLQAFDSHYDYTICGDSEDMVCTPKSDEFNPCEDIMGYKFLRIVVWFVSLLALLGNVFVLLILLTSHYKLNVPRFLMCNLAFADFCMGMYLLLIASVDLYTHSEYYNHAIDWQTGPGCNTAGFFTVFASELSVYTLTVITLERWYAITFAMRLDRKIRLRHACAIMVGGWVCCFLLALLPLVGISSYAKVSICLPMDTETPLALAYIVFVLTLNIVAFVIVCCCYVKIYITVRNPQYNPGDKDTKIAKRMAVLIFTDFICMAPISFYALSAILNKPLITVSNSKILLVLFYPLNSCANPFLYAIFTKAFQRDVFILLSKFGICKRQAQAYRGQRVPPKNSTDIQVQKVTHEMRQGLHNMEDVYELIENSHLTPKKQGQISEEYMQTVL
Chain of Thioredoxin reductase 1, cytoplasmic (Rattus norvegicus) (O89049 whole entry, looked up): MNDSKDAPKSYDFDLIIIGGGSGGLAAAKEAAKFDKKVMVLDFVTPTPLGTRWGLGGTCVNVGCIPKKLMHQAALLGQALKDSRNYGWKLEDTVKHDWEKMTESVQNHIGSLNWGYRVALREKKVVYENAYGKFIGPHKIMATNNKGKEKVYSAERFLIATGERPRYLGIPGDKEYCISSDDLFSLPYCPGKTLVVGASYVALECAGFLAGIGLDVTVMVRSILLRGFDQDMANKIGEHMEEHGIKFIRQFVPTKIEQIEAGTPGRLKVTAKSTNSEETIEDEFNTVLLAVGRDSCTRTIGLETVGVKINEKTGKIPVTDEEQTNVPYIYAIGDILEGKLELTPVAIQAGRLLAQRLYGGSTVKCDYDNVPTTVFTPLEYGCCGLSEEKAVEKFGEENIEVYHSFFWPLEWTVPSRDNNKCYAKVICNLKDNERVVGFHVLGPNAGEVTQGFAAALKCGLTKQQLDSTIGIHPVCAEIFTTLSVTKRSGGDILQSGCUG

For the compound `CC(O)CO` (stereo not drawn), in [1], the Potency entry is “inactive”.

As for `O=C(O)c1cc(O)c2c(c1)[O][Bi][O]2`, the Potency in assay [2] was 15.8 µM (active). For the same compound, in assay [1], the Potency entry was “inactive”. In the case of `C#CCOc1ccc2c(C)cc(=O)oc2c1`, the Potency result in [1] was “inactive”. Still for that read-out and setting: the value for `CC(NNC(=O)c1ccccc1)c1ccccc1` (stereo not drawn) was “inactive”; that for `CC1(C)C(C=C(Cl)Cl)C1C(=O)OCc1cccc(Oc2ccccc2)c1` (stereo not drawn) was “inactive”. For `CC[N+](C)(C)Cc1ccccc1Br`, the compound was called inactive in assay [3], in assay [4], in assay [5], in [6] and in assay [7]. Moreover, the Potency entry in assay [1] was “inactive”. In the case of `Cc1ccccc1OCC(O)CNCCOc1ccc(C(N)=O)cc1` (stereo not drawn), the Potency result in [1] was “inactive”. In the case of `C=CCSSSCC=C`, the Potency result in assay [1] is “inactive”.

With `CCOc1ccc(N=Nc2ccc(N)cc2N)cc1`, in assay [1], the Potency result was “inactive”.

Regarding `CCCCCCCCCCCC[n+]1ccc2ccccc2c1`, the Potency entry in assay [1] is “inactive”. On the same count and under the same terms, in the case of `O=CCCCC=O` it was “inactive”; in that of `CN1C(=O)CN2CCc3ccccc3C2c2cc(Cl)ccc21` (stereo not drawn), “inactive”; in that of `CC(C)N=c1cc2n(-c3ccc(Cl)cc3)c3ccccc3nc-2cc1Nc1ccc(Cl)cc1`, “inactive”. In the case of `Cc1ccccc1`, the Potency entry in assay [1] was “inactive”. In the case of `CCCCC(=O)O[C@]1(C(=O)CO)[C@H](C)C[C@H]2[C@@H]3CCC4=CC(=O)C=C[C@]4(C)[C@@]3(F)[C@@H](O)C[C@@]21C`, the Potency result in assay [1] was “inactive”. With `Nc1c(N=Nc2ccc(-c3ccc(N=Nc4cc(S(=O)(=O)O)c5ccccc5c4N)cc3)cc2)cc(S(=O)(=O)O)c2ccccc12`, the Potency result in [1] was “inactive”. For the compound `CC(=O)N[C@@H](CC(=O)O)C(=O)N[C@@H](CCC(=O)O)C(=O)O` (Ac-Asp-Glu-OH), the Potency in assay [2] was 25.1 µM (active). As to `COCC(=O)Nc1cc(Sc2ccccc2)ccc1N=C(NC(=O)OC)NC(=O)OC`, the Potency result in assay [1] is “inactive”. Turning to `COC(F)(F)C(Cl)Cl`, the Potency result in assay [1] is “inactive”. On to `CCN(CC)CCOc1ccc(-c2nc3cc(Cl)ccc3s2)cc1`, for which the Potency entry in [1] is “inactive”. Turning to `COC(=O)[C@H]1[C@H]2C[C@@H]3c4[nH]c5ccccc5c4CCN3C[C@H]2C[C@@H](OC(=O)c2cc(OC)c(OC)c(OC)c2)[C@@H]1OC`, the Potency entry in assay [1] was “inactive”. On the same count and under the same terms, the value for `O=C(Nc1ccc(Br)cc1)c1cc(Br)c(Br)s1` was “inactive”. As for `O=C(O)CCC(=O)C(=O)O`, the Potency entry in [1] was “inactive”.

As for `O=C(Nc1cccc(C(F)(F)F)c1)c1cc(Br)cc(Br)c1O`, the Potency entry in [1] is “inactive”. Regarding `CN1Cc2c(N)cccc2C(c2ccccc2)C1` (stereo not drawn), the compound was classed as inactive in assay [8], in [9], in assay [10], in [3], in assay [11] and in assay [4]. Further, the outcome in assay [5], in [12], in assay [13], in assay [14], in [15] and in assay [16] was inactive. Besides, the result in assay [17], in [18], in assay [6], in assay [7], in assay [19] and in assay [20] was inactive. Also, the Potency result in assay [1] was “inactive”. This compound also showed a viability change in [17] of 7.68%.

In the case of `O=C1CSC2(CCN(CCCN3c4ccccc4Sc4ccc(Cl)cc43)CC2)N1`, the Potency result in assay [1] was “inactive”. The same measure, in the same setting: the value for `CCCCCCCC/C=C\CCCCCCCC(=O)O` was “inactive”. For the compound `CCOC(=O)C1=C(C)NC(C)=C(C(=O)OCC)C1c1ccccc1C=CC(=O)OC(C)(C)C`, the Potency entry in assay [1] was “inactive”. For the compound `Cc1cc(C(=O)NNCc2ccccc2)no1`, in assay [1], the Potency entry was “inactive”.

As to `O=C(O)CN(CCN(CC(=O)O)CC(=O)O)CC(=O)O`, in [1], the Potency entry is “inactive”. `CCC(=O)NCCC1CCc2ccc3c(c21)CCO3` (stereo not drawn): the Potency result in assay [1] is “inactive”. In the case of `C[C@]12CCC(=O)C=C1CC[C@@H]1[C@@H]2[C@@H](O)C[C@@]2(C)[C@H]1CC[C@]2(O)C(=O)COP(=O)(O)O`, the Potency entry in assay [1] is “inactive”.

As for `CCCC(=O)O[C@]1(C(=O)CCl)[C@H](C)C[C@@H]2[C@H]3CCC4=CC(=O)C=C[C@]4(C)[C@@]3(F)C(=O)C[C@@]21C`, the Potency entry in assay [1] is “inactive”.
